Screening data deposited in PubChem by National Center for Advancing Translational Sciences (NCATS).
ALDH1A1 block: qHTS Assay for Inhibitors of Aldehyde Dehydrogenase 1 (ALDH1A1). actives 7.3% (n = 220,000). AID 1030, 2008. Aldehyde dehydrogenase 1A1 (Homo sapiens), P00352. Purified ALDH1A1, NADH fluorescence, propionaldehyde substrate. Potency, µM (doses to about 75.3 µM), for the others: at the highest dose activity, negative = inhibition, most hits filed as inhibitors;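 note: potency is the fitted concentration of half-maximal effect; plate controls were no enzyme wells and a reference inhibitor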
PNC inhibitor: High Content Assay for Compounds that inhibit the Assembly of the Perinucleolar Compartment. PC3M PTB-GFP, PNC prevalence imaging, 16 h; stronger effect = lower value. activity change (PNC), negative = inhibition, % at 10 µM. AID 2417, 2010. actives 3.1% (n = 140,000);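 active = readout at or below -70, meaning at least 70% loss of cells showing the perinucleolar compartment, a nuclear body marking cancer cells; inconclusive = readout between -30 and a set limit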;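 note: plate controls were DMSO wells for no effect and camptothecin positive control wells for full effect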
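Read-out is percentage of cells bearing a perinucleolar compartment, from automated 20x imaging of fixed, Hoechst-stained PC3M PTB-GFP cells. Cells were seeded 4 h, then exposed 16 h to compound (23 nl of library stock) in duplicate plates.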
HPGD inh: qHTS Assay for Inhibitors of HPGD (15-Hydroxyprostaglandin Dehydrogenase) | Potency, µM, inactives show at the highest dose activity change, negative = inhibition, actives largely listed as inhibitors | AID 894, 2007 | 15-hydroxyprostaglandin dehydrogenase [NAD(+)] (Homo sapiens), P15428 | actives 4.3% (n = 150,000) | purified HPGD, NADH fluorescence kinetic, PGE2 substrate; note: potency is the fitted concentration of half-maximal effect
Target sequence (P15428 whole entry, looked up): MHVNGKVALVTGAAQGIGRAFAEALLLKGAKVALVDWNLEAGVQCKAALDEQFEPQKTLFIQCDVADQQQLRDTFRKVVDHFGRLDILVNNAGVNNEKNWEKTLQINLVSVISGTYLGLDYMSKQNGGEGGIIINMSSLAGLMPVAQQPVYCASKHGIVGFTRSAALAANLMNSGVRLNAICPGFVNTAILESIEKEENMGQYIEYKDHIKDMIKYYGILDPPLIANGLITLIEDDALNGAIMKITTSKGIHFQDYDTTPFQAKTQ
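NADH formation kinetics: reaction with 30 uM PGE2 and 1 mM NAD+ (final), 20 nM enzyme, Tris-HCl pH 8 with Tween 20, after 15 min compound preincubation at room temperature. Fluorescence change, last versus first of five reads.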
* hit, by the source's call; ? = inconclusive; . = no result shown; [ ] = remark or other dose. A selection: hits, their analogues and other compounds. The true share with any hit is near 11%. Unless noted, calls come from the whole dose curve; as a rule, active = well fitted inhibition curve with a large enough effect (not every such curve was filed as active); inconclusive = small, poorly fitted or top-dose-only effect, or another doubt; inactive = no such curve, though single readings can be large or run the other way. Unless noted, % is set by controls: 0 for no effect and ±100 for the full control effect.

SMILES | ALDH1A1 block | PNC inhibitor | HPGD inh
CC(C)(C)C(=O)NC(NC(=O)C(C)(C)C)c1ccc([N+](=O)[O-])cc1 | 6% | 2 | -8%
C=CCSC1=N/C(=C\c2ccc3c(c2)OCO3)C(=O)S1 | -9% | -23 | -14%
Cc1ccccc1CSc1nc2c(c(=O)[nH]1)CCC2 | 9% | 3 | 3.5µM*
CC(=O)Nc1ccc(N2CCOCC2)c([N+](=O)[O-])c1 | -4% | . | .
Cn1cccc1Cc1nnc(SCC(=O)NCc2ccco2)n1-c1ccc(F)cc1 | 13µM* | 34 | -5%
COc1ccc(S(=O)(=O)NCCC(C)C)cc1C | -7% | ? | -9%
COC(=O)c1sc(=S)n(-c2cc(F)ccc2F)c1N | 25µM* | 61 | 28µM*
CCOC(=O)c1c(C)n(C)c2c(C)cc(O)c(OC(=O)CC)c12 | 7% | 27 | -6%
Cc1ccc(S(=O)(=O)Oc2ccc(/C=C(/NC(=O)c3ccccc3)C(=O)NCCCC(=O)O)cc2)cc1 | 2.8µM* | . | .
Cc1cc(/C=N/NC(=O)C(=O)NCc2ccccn2)c(C)n1-c1ccccc1 | 11µM* | 22 | 2%
CC(C)CCNC(=O)C1CCCN1C(=O)NC1CCCCC1 (centres undefined) | 10% | -22 | -18%
O=C(Cn1ccc2ccccc2c1=O)NCCC(=O)NC1CCN(Cc2ccccc2)CC1 | -2% | -86* | -13%
CC(Oc1ccccc1)c1ccn[nH]1 (centres undefined) | 4% | . | .
Cc1ccc(-c2nc3ccccc3s2)cc1NC(=O)c1cc(-n2cnnc2)ccc1Cl | ? | 11 | -22%
COc1ccc(Cl)cc1NC(=O)C1CSC(c2ccncc2)=N1 (centres undefined) | -9% | 67 | -7%
Cc1ccc(C)c(C(=O)CCC(=O)NCc2ccc(Cl)cc2)c1 | 3% | . | .
COC(=O)Cc1ccc(NC(=S)Nc2cccc(C)n2)cc1 | 14% | . | .
CCOc1ccc(/C=N/OCC(=O)Nc2ccc(OCc3ccccc3)cc2)cc1OC | -4% | ? | ?
O=C(CN1C(=O)S/C(=C/c2cccnc2)C1=O)N1CCOCC1 | ? | 5 | -8%
CCN(CC)C(=O)Cn1cc(SCC(=O)NC)c2ccccc21 | 2% | . | .
COc1ccccc1-c1cncnc1NCCN1CCOCC1 | -5% | . | -12%
Cc1ccc(-n2c(N)c(C#N)c(-c3ccccc3)c(C#N)c2=O)cc1 | ? | 17 | -12%
O=S(=O)(c1ccc(Cl)cc1)n1c(Cc2ccccc2)nc2ccccc21 | 1% | -15 | -10%
Cc1ccccc1NNC(N)=S | 22µM* | . | .
CC(=O)c1ccc(Nc2ncnc3c2oc2ccccc23)cc1 | -3% | 29 | ?
SMILES | ALDH1A1 block | PNC inhibitor | HPGD inh
O=C(O)c1ccc(N=NNc2cccc([N+](=O)[O-])c2)cc1 | 1% | . | .
Cc1ccc(C2c3c(oc4ccc(Cl)cc4c3=O)C(=O)N2CCCN2CCOCC2)o1 (centres undefined) | ? | 8 | ?
O=C(/C=C/c1c(F)cccc1Cl)Nc1ncccn1 | 7% | -10 | ?
COC(=O)C1=C(C)N(CC2CC2)C(=O)N[C@H]1CCc1ccccc1 | 6% | . | -4%
CN1CCc2cc3c(cc2C(=O)Cc2ccc4c(c2C1)OCO4)OCO3 | -2% | . | -8%
CC(=O)N(CCN(C(C)=O)c1ccccc1)c1ccccc1 | 2% | ? | -9%
COC(=O)c1c(-c2cccc(C)c2)csc1N | 16% | 12 | -27%
COc1cc(NC(=O)c2nnn(Cc3ccc(SC)cc3)c2N)cc(OC)c1 | 7.9µM* | ? | -14%
Cc1ccc(NC(=O)CSc2nc3ccccc3c3nc4ccccc4n23)cc1 | -6% | -108* | -15%
CC1(C)CC(=O)C=C(OC(=O)c2ccc(Cl)cc2)C1 | 7% | -15 | 14µM*
Fc1ccc(-n2c(Cc3ccccc3)nnc2SCc2nc(-c3cccs3)no2)cc1 | 14µM* | ? | -18%
CCOC(=O)C1Oc2ccccc2C(c2cccc3ccccc23)=C1C(=O)OC (centres undefined) | ? | . | -14%
O=C(CSc1nc2ccccc2o1)Nc1ccc(N2CCOCC2)c(Cl)c1 | ? | 32 | -17%
CCC(C)N(C(=O)COC(=O)Cc1n[nH]c(=O)c2ccccc12)C1CCS(=O)(=O)C1 (centres undefined) | 6% | 25 | -9%
COc1ccc(N=c2oc3cc(O)ccc3cc2C(=O)NCC2CCCO2)c(OC)c1 (centres undefined) | ? | 22 | ?
COc1ccc2nc(NC3=NCCC3)sc2c1 | 8% | 65 | -8%
O=C(NCc1ccc2c(c1)OCO2)c1n[nH]c(=O)c2ccccc12 | -10% | . | .
COc1ccc2c(c1OC)C(=O)N1N=C(c3ccc(Cl)cc3)CC21 (centres undefined) | 11µM* | -93* | -26%
O=C(CSc1ccccc1F)NC(=O)NCc1ccco1 | -3% | . | .
COc1ccc(NC(=O)CSc2nc3ccccc3c(=O)n2CCCN2CCCCC2)c(OC)c1 | 10µM* | 21 | -8%
COc1cccc(NC(=O)c2cc(OC)c(OC)c(OC)c2Br)c1 | 0% | ? | -13%
CCN(Cc1ccncc1)S(=O)(=O)c1ccc(C(C)=O)cc1 | 7.9µM* | -3 | -29%
CCCCCCCCCCCCCCCC(=O)NCCO | 1% | . | -7%
COc1ccc2nc(NC(=O)CSc3nnc(N)s3)sc2c1 | 2% | ? | -12%
COc1ccc(C2=NN(C(C#N)c3ccc(OC)c(OC)c3)C(c3ccccc3)C2)cc1 (centres undefined) | 18µM* | 7 | -29%
SMILES | ALDH1A1 block | PNC inhibitor | HPGD inh
COC(=O)C1=C(C)N(Cc2ccccc2)[C@]23O[C@](C(=O)OC)(C(=O)N2C1c1ccccc1)C1CCCC(=O)C13 (some centres undefined) | 14%[13.5 µM] | . | .
O=C(CSc1nc2ccc([N+](=O)[O-])cc2[nH]1)c1ccc2ccccc2c1 | ? | 0 | -7%
Cc1cccc(NC(=S)NNC(=O)c2cc3c(s2)CCC(C)C3)c1C (centres undefined) | 6.3µM* | -8 | -24%
O=C1COc2ccc(C(=O)c3ccccc3)cc2CN1 | ? | 16 | -5%
Cc1cc(NC(=O)CSc2cn(CCNC(=O)c3ccc(F)cc3)c3ccccc23)no1 | ? | -10 | -1%
CCCSc1nnc(C(C)C)n1N | 7% | 41 | -16%
CC(C)COc1nc2ccccc2c(=O)n1OCC(=O)O | -2% | ? | -10%
COc1cc(NC(=S)NC(=O)c2ccccc2C)ccc1NC(=O)c1cccs1 | 25µM* | ? | ?
O=C(O)c1cc(S(=O)(=O)Nc2cccc(Cl)c2)ccc1O | ? | . | -18%
Cc1ccccc1CSCC(=O)NC1CCCC1 | 8% | -28 | 18µM*
C/C=C/c1c(F)c(F)c(Oc2ccc(C(=O)O)cc2)c(F)c1F | 14% | -84* | ?
O=C(O)CN(CCN(CC(=O)O)CC(=O)O)CC(=O)O.[Mn] | 3%[13.5 µM] | . | -3%
COC(=O)c1cc2c(-c3ccccc3)c(C)c3ccccn3c-2c1C(=O)OC | 20µM* | 17 | -13%
CCCNS(=O)(=O)c1ccc(OCC(=O)N2CCN(c3ccccc3)CC2)cc1 | 4% | . | .
CC1=NN2C(=N)/C(=C\c3ccc(SCc4ccccc4)o3)C(=O)N=C2S1 | -16% | 21 | -22%
CC(=O)c1c(N2CCOCC2)nc(=S)n(-c2ccc([N+](=O)[O-])cc2)c1C | ? | -113* | -14%
Cc1ccc(S(=O)(=O)N/N=C/c2cc(Br)c(C)o2)cc1 | 5.6µM* | 17 | -26%
O=C(Nc1ncccc1O)c1cccc(S(=O)(=O)N2CCc3ccccc32)c1 | -12% | -30 | -14%
O=S(=O)(c1ccc(F)cc1)c1nc(-c2ccccc2F)oc1N1CCCCC1 | 5µM* | 33 | -6%
